Assay outcomes deposited in PubChem by National Center for Advancing Translational Sciences (NCATS).
Sampled rows, rich in hits. Any-hit rate of the full collection: about 6.5%.
MARV entry inh – qHTS for inhibitors of binding or entry into cells for Marburg Virus; Marburg virus pseudotyped entry inhibition, cell reporter; Potency, µM (highest dose often 37.8 µM), for inactives: top-dose activity change, negative = inhibition, most hits filed as inhibitors; 1.8% of 300,000 active; calls by dose curve; tested in HEK293 cells; also: potency is read from the fitted curve at half-maximal effect
HCMV inh – qHTS Assay for inhibitors of the human cytomegalovirus (HCMV). HFF cells, HCMV-luciferase reporter, 72 h; hits give low values. activity change, negative = inhibition, % at 57.5 µM. 4.5% of 410,000 active. AID 1259415, 2018; in the data active = activity change below about -60%; inconclusive = no clear call, values can overlap the other calls; inactive = above about -39%
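Compounds were evaluated in HFFs infected with an HCMV luciferase reporter virus (MOI 1 PFU/cell). Luciferase in lysates collected 72 h post infection served as the replication measure.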
FMDV inh – High Throughput Screening for Foot and Mouth Disease Virus Antivirals; FMDV antiviral cell-based qHTS; Potency, µM (top dose mostly 57.9 µM), inactives show at the top dose activity change, negative = inhibition, most hits filed as inhibitors; 1.2% of 410,000 active; AID 1159524, 2015; calls by dose curve; tested in HEK293T cells; also: read-out not given here; potency is read from the fitted curve at half-maximal effect; nearly all actives have a fitted effect of over 45% in size
Vaccinia Venus – qHTS for Stage-Specific Inhibitors of Vaccinia Orthopoxvirus: Venus Reporter Primary qHTS | 0.46% of 330,000 active | Vaccinia virus Venus reporter expression, fluorescence | Potency, µM (top dose mostly 36.5 µM), for inactives: at the highest dose activity change, negative = inhibition, most hits filed as inhibitors; calls by dose curve; tested in A549 cells; also: potency is read from the fitted curve at half-maximal effect; nearly all actives have a fitted effect of over 30% in size
LASV entry inh – qHTS for Inhibitors of binding or entry into cells for Lassa Virus; Lassa virus pseudotype entry inhibition, cell reporter; Potency, µM (top dose mostly 37.9 µM), inactives show top-dose activity change, negative = inhibition, most hits filed as inhibitors; 1.2% of 300,000 active; AID 540256, 2011; calls by dose curve; tested in HEK293 cells; also: potency is read from the fitted curve at half-maximal effect; nearly all actives have a fitted effect of over 50% in size
VACV mCherry inh – qHTS for Stage-Specific Inhibitors of Vaccinia Orthopoxvirus: mCherry Reporter Primary qHTS | Vaccinia virus mCherry reporter infection, fluorescence | Potency, µM (doses to about 36.5 µM), for inactives: at the highest dose activity change, negative = inhibition, usual class: inhibitors | 0.63% of 310,000 active; calls by dose curve; tested in A549 cells; also: potency is read from the fitted curve at half-maximal effect; nearly all actives have a fitted effect of over 35% in size
* = called active by the depositor; i = inactive; ? = inconclusive; / = no result shown; ! = not confirmed by another sample; [ ] = dose if it differs, or a comment. % is scaled to controls: 0 for no effect and ±100 for the full control effect.

SMILES	MARV entry inh	HCMV inh	FMDV inh	Vaccinia Venus	LASV entry inh	VACV mCherry inh
CN(Cc1ccco1)c1ncncc1-c1ccccc1C(F)(F)F	/	/	-9%	/	/	/
CC(O)C(NS(=O)(=O)c1ccc(Cl)cc1)C(=O)OCC(=O)c1c[nH]c2ccccc12 (stereo not given)	?	47	16µM*	-22%	?	-10%
CC(CN1CCNCC1)(NS(=O)(=O)c1ccccc1)c1ccccc1 (stereo not given)	11µM*	25	-7%	?	-22%	/
NC(=S)NN=C1c2cc(S(=O)(=O)N3CCOCC3)ccc2-c2ccc(S(=O)(=O)N3CCOCC3)cc21	8%	-32	-24%	-14%	-14%	-22%
O=C(NCC1CCC2(CCN(Cc3ccc4ncccc4c3)CC2)O1)C1CCCO1 (stereo not given)	/	/	-4%	-13%	/	i
CC(=O)Nc1ccc(NC(=O)C(Cc2ccccc2)N2Cc3ccccc3C2=O)cc1 (stereo not given)	/	-26	1%	-12%	-20%[46.1 µM]	i
CC(C)(C)C1C/C(=C/c2ccccn2)C(=O)/C(=C/c2ccccn2)C1 (stereo not given)	/	/	3.5µM*	?	/	?
COc1cccc(-c2cn3nc4c(nc3n2)CCCC4)c1	?	/	-85%	-23%	?	/
O=S(=O)(O)c1ccc(N=Nc2ccccc2)cc1	14%[46.1 µM]	-3	-17%	-17%	19%[46.1 µM]	i
COc1ccc(C=NNC(=S)NN=Cc2ccc(OC)c(OC)c2)cc1OC	?	-102*	18%	-5%	?	-24%
COc1ccc(-c2nn(-c3ccccc3)cc2CNCCN2CCOC2=O)c(F)c1	?	-17	1%	-7%	-16%	-29%
O=C(N/N=C/c1ccc([N+](=O)[O-])o1)c1cc(-c2cccc(Br)c2)nc2ccccc12	?	-70*	-19%	-30%	?	-18%
CCOC(=O)C1CCN(CCC(=O)Nc2ccc(C)c(C)c2)CC1	/	-67*	-7%	/	/	/
CC(=O)NC(C)c1cc(Cl)c2cccnc2c1O (stereo not given)	/	-96*	-19%	/	/	/
COc1ccc(C)cc1NC(=O)CSc1nnc(COc2ccccc2)n1Cc1ccco1	?	43	-36%	/	-6%	/
COc1ccc(O)c2c(=O)c3c(OC)cc4c(c3oc12)C1C=COC1O4 (stereo not given)	/	-62*	/	/	/	-20%
CC(=O)Nc1ccc(NC(=O)COC(=O)C2(c3ccc(Cl)cc3)CCCC2)cc1	13µM*	?	28µM*	-26%	?	i
CC(C)Oc1ccc(CCC(=O)N/N=C/c2ccc3c(c2)OCO3)cc1	-17%[46.1 µM]	-29	6%	-3%	?	-10%
CC(=O)c1c(C)oc2ccc(N(C(C)=O)S(=O)(=O)c3cccc4cccnc34)cc12	?	-79*	?	?	?	?
O=C1N=C(N2CCOCC2)S/C1=C/c1ccc(-c2ccc(F)cc2)o1	2.5µM*	-4	-16%	-20%	?	i
Oc1ccc(/C=C/c2ccnc3ccccc23)cc1	?	-61*	42%	-29%	?	?
CCc1nc(NCc2ccccn2)c2oc3ccccc3c2n1	?	-63*	16µM*	?	-24%	/
NC(=O)c1nc(Nc2ccccc2)sc1NC(=O)c1ccccc1Br	/	-13	-24%	-17%	-5%[46.1 µM]	-18%
CCOc1ccccc1NC(=O)Cn1c(=O)n(CC(=O)NCc2ccccc2Cl)c(=O)c2sccc21	?	23	0%	-29%	0%[46.1 µM]	-26%
O=c1c2cc(Br)ccc2[nH]c(=S)n1-c1ccccc1	0%	-15	20%	-4%	13%	i
SMILES	MARV entry inh	HCMV inh	FMDV inh	Vaccinia Venus	LASV entry inh	VACV mCherry inh
CCN1C/C(=C\c2cccc([N+](=O)[O-])c2)C(=O)/C(=C/c2cccc([N+](=O)[O-])c2)C1	?	-100*	1.1µM*	-7%	2.5µM*	i
COc1ccc(-c2nnc(SCC(=O)c3cc(C)n(Cc4cccs4)c3C)o2)cc1	-1%	-18	-3%	-4%	18%	-9%
COc1ccccc1OCC(=O)/C=C1/N(C)c2ccccc2C1(C)C	19%[46.1 µM]	21	?	-14%	-24%	-16%
Cc1ccc(-c2noc(CCCC(=O)NC3CCCC3)n2)cc1	?	-80*	-26%	-6%	-26%[46.1 µM]	-16%
NC(Cc1ccc(O)c([N+](=O)[O-])c1)C(=O)O (stereo not given)	9%	-1	-24%	-6%	-1%	i
OC(C[n+]1ccccc1Cl)c1ccccc1 (stereo not given)	/	/	/	-9%	/	16%
O=C(c1cccn(Cc2ccc(Cl)c(Cl)c2)c1=O)N1CCOCC1	-2%	-23	-9%	/	0%	/
Cc1[nH]n2c(=O)cc(-c3ccc(Cl)cc3)nc2c1-c1ccccc1	11µM*	-107*	?	?	2.5µM*	8.9µM*
Cn1c2c(c(=O)[nH]c1=O)C(c1cccc(O)c1)C1=C(N2)c2ccccc2C1=O (stereo not given)	?	-100*	?	-24%	?	?
CN(C)/C(CN1CCN(C=O)CC1)=C1\N=C(c2ccccc2)OC1=O	-17%	-61*	-6%	-16%	?	-10%
COc1cccc(CN2C(=O)[C@H]3Cc4c([nH]c5ccccc45)C(C)(C)N3C2=O)c1	/	-19	35µM*	/	/	/
C[C@@H](N)[C@@H](O)c1ccc(O)c(O)c1	13µM*	/	/	/	?	/
Cc1ccc(CNC(=O)Cn2c3ncccc3c(=O)n2-c2ccccc2)cc1	/	-1	11%	-9%	0%[46.1 µM]	-16%
CC1=C(C(=O)Nc2ccc(Cl)cc2)C(c2ccccc2)n2ncc(C(=O)Nc3ccccc3)c2N1 (stereo not given)	?	13	-14%	-17%	?	i
CCOC(=O)C1=C(C)NC(C)=C(C(=O)OCC)C1c1ccc(Br)o1	-44%	-79*	-30%	-19%	-3%	-13%
CCC1C(=O)NCCN1Cc1ccc2c(c1)CN(Cc1ccc(OC)cc1OC)CCO2 (stereo not given)	/	/	-9%	1%	/	-10%
CCCN1C(=O)/C(=C/c2ccncc2)SC1=S	17%	-22	0%	-5%	0%	-13%
COc1cc(NC(=O)c2cccc3c2C(=O)N(C2CCCCC2)C3)cc(OC)c1	9%[46.1 µM]	6	-20%	-5%	?	-11%
CCOC(=O)c1ccc(N2C(=O)c3n[nH]c(-c4cccs4)c3C2c2ccc(OCC)cc2)cc1 (stereo not given)	13µM*	-105*	-28%	?	?	?
Cc1cccc(N2CCN(c3ncnc4onc(-c5ccc(F)cc5)c34)CC2C)c1 (stereo not given)	/	-16	?	1%	-10%[46.1 µM]	-6%
O=C(N[C@@H]1CC[C@H](CCn2cc(-c3ccccn3)nn2)O[C@@H]1CO)c1ccncc1	/	-12	-17%	-12%	/	-3%
Nn1c(SCc2cccc(Oc3ccccc3)c2)nnc1C(F)(F)F	?	-73*	6%	-13%	0%	i
CCOc1ccc(-c2nc3n(c(=O)c2C#N)CCCS3)cc1	?	-91*	-8%	-16%	7.1µM*	/
